From PubChem BioAssay
Shown are actives, neighbours in structure and some others; about 9.5% of the full set was active somewhere.
Pf growth 96h = P. falciparum growth inhibition at 96 hour, primary screen for plastid delayed-death inhibitors. P. falciparum luciferase reporter growth, 96 h. Potency, µM (series often up to 28.7 µM), for the others: top-dose activity change, negative = inhibition, most hits filed as inhibitors. 6.9% of 320,000 active. AID 504834; active = well fitted inhibition curve with a large enough effect; inconclusive = small, poorly fitted or top-dose-only effect, or another doubt; inactive = no such curve, though single readings can be large or run the other way; also: % is scaled to controls: 0 for no effect and ±100 for the full control effect
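Compounds incubated with erythrocytes infected by luciferase-expressing P. falciparum (2% hematocrit, 0.05% parasitemia final) for 96 hours, 37 C in 5% CO2. Growth inhibition scored as decreased luciferase luminescence.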
NS1 function inh = influenza NS1 inhibition; Potency, µM (top dose mostly 46.1 µM), without a hit: at the highest dose activity, positive = more growth; 0.4% of 270,000 active; AID 2326; also: actives are rising curves; nearly all actives have a fitted effect of over 50% in size
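A cell-based growth assay was used: compounds that relieve NS1-induced slow growth of budding yeast raise OD600. Assay medium was yeast nitrogen base with ammonium sulphate and -URA supplement, pH 6.0, with 2% galactose.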
Pf growth 48h = inhibits P. falciparum growth in the first generation, 48 h. P. falciparum luciferase growth in erythrocytes, 48 h. Potency, µM (doses to about 28.7 µM), for the others: at the highest dose activity change, negative = inhibition, hits mostly inhibitors. 5.9% of 310,000 active. AID 504832; active = well fitted inhibition curve with a large enough effect; inconclusive = small, poorly fitted or top-dose-only effect, or another doubt; inactive = no such curve, though single readings can be large or run the other way; also: % is scaled to controls: 0 for no effect and ±100 for the full control effect
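Parasite viability was followed by luminescence of a genomically integrated firefly luciferase. Cultures held 0.1% parasitemia at 2% hematocrit (final), incubated under 5% CO2 at 37 C.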
SARS PLpro yeast = SARS-CoV PLP inhibition in yeast; Potency, µM (series often up to 32.9 µM), for inactives: at the top dose activity, positive = growth rescue, actives largely listed as activators; 0.19% of 330,000 active; S. cerevisiae expressing SARS-CoV PLpro, growth rescue; also: 0% is about no effect; nearly all actives have a fitted effect of over 55% in size
RE007 growth inh = less growth of the S. pombe RE007 Vpr strain; S. pombe RE007 Vpr strain, BacTiter-Glo ATP luminescence, 24 h; Potency, µM (top dose mostly 92.2 µM), without a hit: at the highest dose activity change, negative = less growth, actives largely listed as inhibitors; 0.21% of 360,000 active; active = well fitted falling curve with a large enough effect; inconclusive = small, poorly fitted or top-dose-only effect; inactive = no such curve, though single readings can be large or run the other way; also: % is scaled to controls: 0 for no effect and ±100 for the full control effect; nearly all actives have a fitted effect of over 50% in size
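Fission yeast RE007 carrying one integrated HIV-1 vpr copy, seeded at OD 0.01 in PMG+AL medium with 23 nL pinned compound. Grown 24 h at 30 degrees; viability read by BacTiter-Glo luminescence after 5 min.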
Starred values were filed as active, the others as inactive; u = inconclusive; x = no result shown; [ ] = another dose, or the depositor's remark. Unless noted, calls follow the shape of the full dose curve. Potency is read from the fitted curve at half-maximal effect.

SMILES | Pf growth 96h | NS1 function inh | Pf growth 48h | SARS PLpro yeast | RE007 growth inh
COCCNC(=O)CN1CCCCCC1 | 43% | 2% | 8% | 0% | 11%
NC(=O)[C@H]1CC2(CC(c3cccc(NC(=O)CC(c4ccccc4)c4ccccc4)c3)=NO2)CN1C(=O)c1ccccc1C(=O)c1ccccc1 (some centres not stated) | 8.3µM* | 13% | 9.3µM* | -2% | 0%
O=c1cc(-c2ccccc2)cc(-c2ccccc2)n1CCCO | u | x | 9.3µM* | -2% | -13%
CCOc1ccc(CN2CCN(Cc3cc4c(cc3Cl)OCO4)CC2CCO)cc1 (configuration not stated) | u | 3% | u | 0% | -1%
COc1ccccc1OCCn1c(SCC(=O)O)nc2ccccc21 | 268% | 12% | 24% | 1% | -1%
C=CCNC(=O)c1ccc2c(=O)n(Cc3ccccc3OC)c(=S)[nH]c2c1 | 22% | 1% | 3.3µM* | -2% | -1%
O=C1CCCc2oc3c(cc(NS(=O)(=O)c4ccc5c6c(cccc46)C(=O)N5)c4ccccc43)c21 | 12µM* | 22% | u | -1% | -7%
O=C1c2ccccc2NC(c2ccccc2O)N1O (configuration not stated) | u | -3% | x | 5% | -1%
Cc1ccc(C2(c3ccc(C)cc3)CC2C(=O)Nc2ccc([N+](=O)[O-])cc2O)cc1 (configuration not stated) | 0.66µM* | -34% | 0.83µM* | -38% | -5%
Oc1ccccc1Nc1nc(-c2ccccc2O)nc2ccccc12 | 1.3µM* | 2% | 1µM* | 0% | 6%
CCC(C)NC(=O)c1ccc(NC(=O)CC2SC(N3CCCC3)=NC2=O)cc1 (configuration not stated) | u | x | 2% | -3% | 2%
COc1cccc(NC(=O)c2cc(-c3cccnc3)nc3c(Cl)cccc23)c1 | 1.9µM* | 3% | 2.1µM* | -4% | 13%
CSc1ccc(CN2CCC(C)(Oc3ccccc3F)C2)cc1 (configuration not stated) | x | x | x | x | -15%[18.4 µM]
CCc1csc(CCNC(=O)C2CCC(=O)N(CCc3cccc(F)c3)C2)n1 (configuration not stated) | 1% | -1% | 4% | -1% | -5%
CCOc1ccc(-n2c(SCC(=O)Nc3ccc(CC)cc3)nc3n[nH]c(C)c3c2=N)cc1 | u | x | 11% | 0% | 3%
CCN(Cc1ccccc1)CC(O)COC(c1ccc(OC)cc1)c1ccc(OC)cc1 (configuration not stated) | 9.3µM* | -1% | 15µM* | 0% | -13%
O=C1C2C(c3ccccc3)(C(=O)N1c1ccc(Cl)cc1)C2(c1ccccc1)c1ccccc1 (configuration not stated) | u | 9% | 4.1µM* | -23% | 4%
Cc1ccc2nc(-c3ccccn3)cc(C(=O)Nc3ccc(S(=O)(=O)N4CCOCC4)cc3)c2c1 | 20% | 4% | 13µM* | 15% | 84%
CCCCC(=O)NN(C)c1nc(-c2ccccc2)nnc1C(F)(F)F | 5% | 4% | x | 12% | 11%
O=C(COc1ccc(F)cc1Cl)Nc1nc(-c2ccccn2)cs1 | 13µM* | x | u | 3% | x
CCOCC(O)COc1ccc(NC(=O)CC[S+](C)C)cc1 (configuration not stated) | -3% | x | -14% | x | x
O=C1OC(c2ccccc2)(c2cc(Br)ccc2O)c2ccccc21 (configuration not stated) | x | x | x | x | -5%
CCOC(=O)[C@H]1[C@H]2COc3ccccc3[C@@H]2N2C(=O)c3cc(OC)ccc3NC(=O)[C@@]12C | u | x | 5.2µM* | 2% | 16%
COc1ccccc1N1CCN(C(=O)CCCCCn2c(=O)[nH]c3ccsc3c2=O)CC1 | 0% | x | 13µM* | -2% | 2%
CC(=O)Nc1ccc(S(=O)(=O)NC2(C(F)(F)F)NC(=O)N(c3ccc(C)cc3)C2=O)cc1 (configuration not stated) | 9.3µM* | 23% | 9% | -7% | 4%
c1ccc(-c2csc3ncnc(N4CCc5ccccc5C4)c23)cc1 | 12µM* | 8% | 12µM* | -16% | 8%
